Potency and affinity values are given separately. Calls of active or inactive are those of the source.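 How the source made its calls: active means every repeat run showing a signal drop whose fitted half-maximal concentration is at most twice the top tested concentration; inconclusive means repeat runs disagree, or flat partial drop, or poor fit; inactive means the rest.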
Assay: general mammalian cell viability loss – activator set, cherry-pick, cytotoxicity control for miR-122 modulator project, dose response (AID 720690)
Details: HEK293T viability, CellTiter-Glo luminescence, 48 h; series mostly up to 26 µM

Row | SMILES | outcome
1 | COc1ccc(CNC(=O)NCCc2c[nH]c3ccccc23)cc1 | inactive
2 | C[C@H]1CCCCO[C@@H](CN(C)CC2CCCCC2)[C@@H](C)CN([C@@H](C)CO)C(=O)c2cc(NC(=O)Nc3cccc4ccccc34)ccc2O1 | inactive
3 | C[C@@H]1CN([C@@H](C)CO)C(=O)c2cccc(NS(C)(=O)=O)c2O[C@H]1CN(C)S(=O)(=O)c1ccc(Cl)cc1 | inactive
4 | Cc1ccc(-c2nnn(CC(=O)N(CC(=O)NCC3CCCO3)c3ccccc3)n2)o1 (stereo not given) | inactive
5 | CN1C(=O)c2cc(NC(=O)C3CC3)ccc2OC[C@@H]2O[C@H](CC(=O)NC3CCC3)CC[C@H]21 | inactive
6 | COC(=O)C[C@H]1CC[C@@H]2[C@@H](COc3ccc(NC(=O)c4cscn4)cc3C(=O)N2C)O1 | inactive
7 | Fc1ccccc1-c1nc(-c2ccncc2)no1 | inactive
8 | CO[C@H]1CN(C)C(=O)c2cc(NC(=O)C3CC3)ccc2OC[C@H](C)N(CCc2ccccc2)C[C@H]1C | inactive
9 | CCNC(=O)Nc1ccc2c(c1)C(=O)N(C)[C@H]1CC[C@H](CC(=O)Nc3ccccc3F)O[C@@H]1CO2 | inactive
10 | O=C(NC[C@H]1N[C@H](CO)[C@@H]1c1ccc(-c2ccccc2F)cc1)c1ccccc1 | inactive
11 | CCC(=O)Nc1ccc2c(c1)C(=O)N(C)[C@@H]1CC[C@H](CC(=O)Nc3cccc(OC)c3)O[C@@H]1CO2 | inactive
12 | COc1ccc(N2CCN(C(=O)CSc3nnc(CNc4ccccc4)o3)CC2)cc1 | inactive
13 | Cc1ccc(-n2ncc(C(=O)Nc3cc(Cl)ccc3C)c2C2CCNCC2)cc1C | inactive
14 | O=C(Nc1ccc(F)cc1)N1C[C@H]2[C@@H](c3ccccc31)[C@H](CO)N2C(=O)c1ccncc1 | inactive
15 | CCC(=O)N1C[C@H]2[C@@H](c3ccccc31)[C@H](CO)N2Cc1cc(F)ccc1F | inactive
16 | CN1C(=O)c2cc(NC(=O)c3cccc(F)c3)ccc2OC[C@@H]2O[C@H](CC(=O)Nc3ccccc3)CC[C@H]21 | inactive
17 | CC(=O)N(C)C[C@@H]1[C@@H](c2ccc(-c3cccc(C#N)c3)cc2)[C@H](CO)N1C(C)=O | inactive
18 | CCNC(=O)C[C@@H]1CC[C@@H]2[C@@H](COc3ccc(NC(=O)C4CCCCC4)cc3C(=O)N2C)O1 | inactive

Row | SMILES | outcome
19 | CC(C)NC(=O)N1C[C@@H]2[C@H](c3ccccc31)[C@@H](CO)N2C(=O)c1cccnc1 | inactive
20 | COCCNC(=O)C[C@H]1CC[C@@H]2[C@H](COc3ccc(NC(=O)c4cnccn4)cc3C(=O)N2C)O1 | inactive
21 | O=C(Nc1ccc(CN2CCOCC2)cc1)c1ccc(-c2ccc(Cl)cc2Cl)o1 | inactive
22 | CCCC(=O)Nc1ccc2c(c1)C(=O)N(C)[C@H]1CC[C@H](CC(=O)NCCN3CCCCC3)O[C@@H]1CO2 | inactive
23 | CO[C@H]1CN(C)C(=O)c2cc(NC(=O)c3cccc(Oc4ccccc4)c3)ccc2OC[C@@H](C)NC[C@H]1C | inactive
24 | C[C@H](CO)N1C[C@H](C)[C@H](CN(C)C(=O)C2CCC2)Oc2cc(-c3ccc(C(=O)N(C)C)cc3)ccc2S1(=O)=O | inactive
25 | COC(=O)c1nn(-c2ccccc2)c(Sc2ccc(Cl)cc2)c1/C=N/O | inactive
26 | Cn1c(NC(=O)c2ccco2)c(-c2ccccc2Cl)c(=O)c2ccccc21 | inactive
27 | CCOc1ccc(C(CCc2ccccc2)NC(=O)c2ccccc2F)cc1OCC (stereo not given) | inactive
28 | C/C=C/c1ccc([C@@H]2[C@@H](CO)N[C@@H]2CN(CC(C)C)C(=O)c2ccccn2)cc1 | inactive
29 | CN1C(=O)c2cc(NC(=O)c3cccc(F)c3)ccc2OC[C@@H]2O[C@@H](CC(=O)Nc3ccccc3)CC[C@@H]21 | inactive
30 | C[C@@H]1CN([C@@H](C)CO)C(=O)c2cccc(NC(=O)Nc3ccc4c(c3)OCO4)c2O[C@@H]1CN(C)Cc1ccc(Oc2ccccc2)cc1 | inactive
31 | Cc1nn(C)cc1NC(=O)C[C@H]1CC[C@H]2[C@H](COc3ccc(NC(=O)c4cccc(F)c4)cc3C(=O)N2C)O1 | inactive
32 | CN1C(=O)c2cc(NC(=O)c3cccs3)ccc2OC[C@H]2O[C@H](CC(=O)NCCN3CCCCC3)CC[C@@H]21 | inactive
33 | O=C(NC[C@H]1[C@H](c2ccccc2)[C@@H](CO)N1Cc1ccccn1)C1CC1 | inactive
34 | N=c1c2c(-c3ccccc3)c(-c3ccccc3)n(Cc3ccccc3)c2ncn1CCCO | inactive
35 | C/C=C/c1ccc([C@H]2[C@@H](CO)N(C(=O)CC)[C@H]2CNC(=O)CC)cc1 | inactive

— PubChem BioAssay AID720690 (Broad Institute, 2013)
